# Assay results as given in PubChem BioAssay.
# “And” between values parts separate entries of the source, which are not always exact repeats. Identical values can stand only once. Records with an inconclusive call do not appear. The source made the active and inactive calls.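 The calls were made as follows, unless noted: active = compounds killing one labelled cell type while sparing the other, by normalised counts and ratio limits, not self-fluorescent; inactive = the rest.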
# Legend:
# [1] = differential killing of epithelial or mesenchymal cells, primary screen, imaging, PC-3E GFP, TEM4-18 mCherry, co-culture (AID 1345086); conditions: imaging cell counts, at 1 µM; for red/green cell ratio (normalised): actives lie on both sides;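 as to all read-outs here: cells exposed to compound for 72 h before imaging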;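 as to red/green cell ratio (normalised): normalised mesenchymal count divided by normalised epithelial count so high means epithelial killing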
# [2] = tested on: Aerobactin synthetase IucA (Klebsiella pneumoniae hvKP1); assay: Biochemical IucA enzyme inhibition primary screen of the Spectrum library (AID 1346200; call rule not given here;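 also: 100% = wells without compound and 0% = wells lacking enzyme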); conditions: malachite green pyrophosphate, A620, at 8 µM, stronger effect = lower value
# [3] = target: ATP-dependent translocase ABCB1 (Homo sapiens) (UniProt P08183); assay: MDR1 (ABCB1) efflux transporter inhibition, cell-based (AID 377; in the data active = fluorescence slope change above about 50%); conditions: MDR1-expressing cells, fluorescent substrate accumulation slope; stronger effect = higher value; concentration not given here
# Sequence of ATP-dependent translocase ABCB1 (Homo sapiens) (P08183 whole entry, looked up): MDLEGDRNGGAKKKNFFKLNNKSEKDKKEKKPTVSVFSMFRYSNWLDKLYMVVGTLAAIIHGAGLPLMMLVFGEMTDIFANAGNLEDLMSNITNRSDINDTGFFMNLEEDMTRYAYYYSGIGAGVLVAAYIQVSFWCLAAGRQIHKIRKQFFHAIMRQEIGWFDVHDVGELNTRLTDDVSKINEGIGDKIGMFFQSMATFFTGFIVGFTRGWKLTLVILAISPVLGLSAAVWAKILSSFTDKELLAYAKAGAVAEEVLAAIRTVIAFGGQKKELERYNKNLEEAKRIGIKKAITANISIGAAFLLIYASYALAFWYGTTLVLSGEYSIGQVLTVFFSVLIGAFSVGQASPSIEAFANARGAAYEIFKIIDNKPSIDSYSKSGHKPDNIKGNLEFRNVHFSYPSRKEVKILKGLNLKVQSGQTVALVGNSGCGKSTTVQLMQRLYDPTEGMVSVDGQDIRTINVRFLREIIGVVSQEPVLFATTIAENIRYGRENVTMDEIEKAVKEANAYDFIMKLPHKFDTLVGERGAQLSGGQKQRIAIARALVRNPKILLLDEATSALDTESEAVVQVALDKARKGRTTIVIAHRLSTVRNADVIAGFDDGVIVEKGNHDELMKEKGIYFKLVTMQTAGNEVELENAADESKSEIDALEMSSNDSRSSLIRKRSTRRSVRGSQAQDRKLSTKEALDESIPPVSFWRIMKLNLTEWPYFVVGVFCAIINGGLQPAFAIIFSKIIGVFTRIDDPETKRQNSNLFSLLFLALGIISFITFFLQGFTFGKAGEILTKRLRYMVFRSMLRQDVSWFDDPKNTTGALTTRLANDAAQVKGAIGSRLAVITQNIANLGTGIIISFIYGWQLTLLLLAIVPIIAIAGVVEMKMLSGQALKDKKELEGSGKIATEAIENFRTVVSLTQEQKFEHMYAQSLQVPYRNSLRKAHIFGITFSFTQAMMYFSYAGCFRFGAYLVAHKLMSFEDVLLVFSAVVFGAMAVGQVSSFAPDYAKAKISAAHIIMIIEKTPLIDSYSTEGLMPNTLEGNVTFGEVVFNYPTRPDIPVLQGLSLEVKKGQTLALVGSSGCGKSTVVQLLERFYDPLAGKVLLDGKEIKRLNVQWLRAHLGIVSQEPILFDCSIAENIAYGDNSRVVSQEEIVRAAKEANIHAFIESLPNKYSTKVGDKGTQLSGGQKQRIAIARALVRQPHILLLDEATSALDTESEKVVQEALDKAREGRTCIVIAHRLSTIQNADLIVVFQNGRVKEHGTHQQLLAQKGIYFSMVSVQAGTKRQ
# [4] = circadian clock period modulators, cell-based, LOPAC library, luminescence reporter (AID 2774; call rule not given here;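 also: values are relative to mean of DMSO wells on each plate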); conditions: circadian reporter cells, at 7 µM, actives lie on both sides
# [5] = hESC survival regulators, cell-based (AID 493140; call rule not given here;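 also: cells exposed to compounds for four days before counting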); conditions: human embryonic stem cell survival screen; stronger effect = higher value
# [6] = liver-stage malaria parasite growth inhibition, primary screen, cell-based, HepG2, luciferase luminescence, HepG2 viability (AID 624349; in the data active = parasite load remaining mostly below about 12%, no sharp cut-off; inactive = mostly above about 10%;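 also: 100% = mean of DMSO negative control wells on the same plate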); conditions: P. berghei liver stage in HepG2, luciferase luminescence, concentration not given here; parasite load remaining: stronger effect = lower value; viability: measured here: HepG2 viability without parasites
# [7] = tested on: Hepatitis C virus NS3 helicase; assay: HCV NS3 helicase inhibitors, primary screen, biochemical, fluorescence polarization, LOPAC1280 library (AID 687035; in the data active = inhibition above about 37%); conditions: Purified HCV NS3 helicase, Cy5-dT15 ssDNA binding fluorescence polarization; stronger effect = higher value; concentration not given here
# [8] = Cy5 fluorescence quenching or enhancement artefacts, artefact control for HCV NS3 helicase inhibitor project, biochemical, LOPAC1280 (AID 687037; call rule not given here); conditions: Cy5-DNA-NS3h complex fluorescence interference counterscreen
# [9] = tested on: Aerobactin synthetase IucA (Klebsiella pneumoniae); assay: IucA aerobactin synthetase inhibitors, biochemical, Tocris library, absorbance (AID 1345561; call rule not given here;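 also: 100% = enzyme without compound and 0% = no enzyme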); conditions: purified IucA enzyme assay, absorbance (OD) read-out; stronger effect = lower value; concentration not given here
# [10] = tested on: Aerobactin synthetase IucA (Klebsiella pneumoniae, hypervirulent); assay: IucA enzyme inhibition, biochemical, LOPAC library, absorbance readout (AID 1346212; call rule not given here;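 also: 100% = no compound wells and 0% = no enzyme wells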); conditions: IucA enzyme assay, absorbance (OD) readout; stronger effect = lower value; concentration not given here
# [11] = inhibitors of Cryptococcus chitosan production, flow cytometry, Cibacron Brilliant Red staining (AID 1347148; call rule not given here;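 also: compound exposure lasted three days at 37 degrees C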); conditions: Cryptococcus neoformans chitosan, stronger effect = lower value; at 10 µM unless noted
# [12] = phospholipid biosynthesis inhibitors in animal cells, primary screen, cell-based, LOPAC library, screen 4 (AID 1347384; call rule not given here); conditions: phospholipid biosynthesis inhibition screen, at 10 µM
# [13] = survival rescue of mitochondrial mutant cells in low glucose, primary screen, MELAS cybrids, Rieske KO mouse fibroblasts, CellTiter-Glo (AID 1508586;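 active = mean z-score across replicates of 1.96 or higher in either the MELAS or the Rieske mutant cell line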;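 also: z relative to plate mean and SD of compound and empty wells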)
# [14] = viability rescue of complex I mutant cybrids, primary screen, cell-based, galactose medium, ATP luminescence (AID 1645843;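 active = z-score of at least 1.8 in each of two replicates, scored against plate mean and spread of sample wells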;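 also: positive z means more ATP and so rescue of galactose-driven cybrid death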); conditions: complex I mutant cybrid cells, 72 h, stronger effect = higher value
# [15] = counts scaled to control wells, 1 = unselective
# [16] = measured here: epithelial PC-3E GFP cell survival
# [17] = measured here: mesenchymal TEM4-18 mCherry cell survival
# [18] = MELAS cybrid survival, CellTiter-Glo 48 h, stronger effect = higher value
# [19] = Rieske KO mouse fibroblast survival, CellTiter-Glo 72 h
structure (smiles),measurement,setting,value
Cc1cc(O)cc2oc(=O)c3c(O)cc(O)cc3c12,red/green cell ratio (normalised),[1]; [15],0.89 (inactive)
same,normalised cell number,[1]; [16],0.99
same,normalised cell number,[1]; [17],0.88
C[N+]12CC[C@@]34c5ccccc5N5C(=O)CC6OCC=C(C1)[C@@H](CC32)[C@@H]6C54 (some centres not stated),red/green cell ratio (normalised),[1]; [15],1.07 (inactive)
same,normalised cell number,[1]; [16],0.95
same,normalised cell number,[1]; [17],1.01
C=CCSSCC=C,red/green cell ratio (normalised),[1],1.09 (inactive)
same,normalised cell number,[1]; [16],0.87
same,normalised cell number,[1]; [17],0.95
same,activity remaining,[2],94.6% (inactive)
C[N+]12CC(C[C@H]1c1cccnc1)C2,red/green cell ratio (normalised),[1]; [15],1.02 (inactive)
same,normalised cell number,[1]; [16],1.14
same,normalised cell number,[1]; [17],1.16
Fc1ccc(N2CCNCC2)c(F)c1,red/green cell ratio (normalised),[1],1.03 (inactive)
same,normalised cell number,[1]; [16],1.01
same,normalised cell number,[1]; [17],1.04
CC1OC(=O)[C@@H](C(C)C)NC(=O)C(C(C)C)OC(=O)[C@H](C(C)C)NC(=O)C(C)OC(=O)[C@@H](C(C)C)NC(=O)C(C(C)C)OC(=O)[C@H](C(C)C)NC(=O)C(C)OC(=O)[C@@H](C(C)C)NC(=O)C(C(C)C)OC(=O)[C@H](C(C)C)NC1=O (some centres not stated),red/green cell ratio (normalised),[1],0.92 (inactive)
same,normalised cell number,[1]; [16],0.32
same,normalised cell number,[1]; [17],0.29
same,activity remaining,[2],122% (inactive)
CC1(C)CC(=O)C(Cl)C(=O)C1,red/green cell ratio (normalised),[1]; [15],0.82 (inactive)
same,normalised cell number,[1]; [16],1.28
same,normalised cell number,[1]; [17],1.05
C[C@H]1COc2c(N3CCNCC3)c(F)cc3c(=O)c(C(=O)O)cn1c23,red/green cell ratio (normalised),[1]; [15],0.98 (inactive)
same,normalised cell number,[1]; [16],1.08
same,normalised cell number,[1]; [17],1.06
CN1C[C@H](C(=O)N[C@]2(C)O[C@@]3(O)C4CCCN4C(=O)[C@H](Cc4ccccc4)N3C2=O)C=C2c3cccc4[nH]cc(c34)C[C@H]21 (some centres not stated),red/green cell ratio (normalised),[1],0.93 (inactive)
same,normalised cell number,[1]; [16],1.08
same,normalised cell number,[1]; [17],1
O=C1NCC[C@H]1O,red/green cell ratio (normalised),[1]; [15],0.95 (inactive)
same,normalised cell number,[1]; [16],1.13
same,normalised cell number,[1]; [17],1.08
COc1cc(O)c(C(=O)O)c(-c2cc(O)c(O)cc2C)c1,red/green cell ratio (normalised),[1]; [15],1.12 (inactive)
same,normalised cell number,[1]; [16],0.82
same,normalised cell number,[1]; [17],0.92
CN1CC[C@@]2(C)c3cc(O)ccc3N(C)[C@@H]12,red/green cell ratio (normalised),[1]; [15],1.19 (inactive)
same,normalised cell number,[1]; [16],0.88
same,normalised cell number,[1]; [17],1.05
COc1cc([C@@H]2c3cc4c(cc3[C@H](OC(C)=O)C3COC(=O)[C@@H]32)OCO4)cc(OC)c1OC (some centres not stated),red/green cell ratio (normalised),[1]; [15],0.81 (inactive)
same,normalised cell number,[1]; [16],0.2
same,normalised cell number,[1]; [17],0.16
C[C@]12CCC(=O)C=C1CCC1C2CC[C@@]2(C)C1CC[C@H]2O (some centres not stated),red/green cell ratio (normalised),[1],1.17 (inactive)
same,normalised cell number,[1]; [16],0.92
same,normalised cell number,[1]; [17],1.08
CC1CC[C@]2(NC1)O[C@H]1CC3C4CC[C@H]5C[C@@H](O)CC[C@]5(C)C4CC[C@]3(C)[C@H]1[C@@H]2C (some centres not stated),red/green cell ratio (normalised),[1]; [15],0.81 (inactive)
same,normalised cell number,[1]; [16],1.1
same,normalised cell number,[1]; [17],0.89
same,activity remaining,[2],96.8% (inactive)
NCCc1c[nH]c2ccc(O)cc12,fluorescence slope change,[3],73.4% (active)
same,period change,[4],-0.28 h (inactive)
same,survival,[5],12.7 (inactive)
same,parasite load remaining,[6],63.9% (inactive) and 71.4% (inactive)
same,viability,[6],113% and 89.1%
same,inhibition,[7],-1% (inactive)
same,fluorescence ratio (interference),[8],1 (inactive)
same,red/green cell ratio (normalised),[1],1.02 (inactive)
same,normalised cell number,[1]; [16],0.95
same,normalised cell number,[1]; [17],0.96
same,remaining activity,[9],97.8% (inactive)
same,remaining activity,[10],107% (inactive)
same,fold fluorescence,[11],4 [at 283.7 µM] (inactive)
same,outcome,[12],inactive
same,z-score,[13]; [18],-0.165 (inactive) and -0.0524 (inactive)
same,z-score,[13]; [19],-0.179 and -0.331
same,z-score,[14],0.29 (inactive) and 0.4 (inactive)
Fc1ccc(C2CCNCC2COc2ccccc2)cc1 (configuration not stated),red/green cell ratio (normalised),[1]; [15],0.82 (inactive)
same,normalised cell number,[1]; [16],1.28
same,normalised cell number,[1]; [17],1.05
Cc1ncc(C[n+]2csc(CCO)c2C)c(=O)[nH]1,red/green cell ratio (normalised),[1]; [15],0.81 (inactive)
same,normalised cell number,[1]; [16],1.27
same,normalised cell number,[1]; [17],1.03
CCC(C)C(=O)O[C@@H]1C[C@@]2(C)[C@H](c3ccoc3)OC(=O)CC23OC2(C)O[C@]14C1(C)[C@@H](CC(=O)OC)C5(C)CC1(O)[C@](O)(C5OC(=O)C1(C)OC1C)[C@@H](OC(C)=O)[C@]34O2 (some centres not stated),red/green cell ratio (normalised),[1]; [15],1.2 (inactive)
same,normalised cell number,[1]; [16],0.97
same,normalised cell number,[1]; [17],1.16
O=C1NCC[C@@H]1O,red/green cell ratio (normalised),[1]; [15],0.9 (inactive)
same,normalised cell number,[1]; [16],1.14
same,normalised cell number,[1]; [17],1.03
CCN1C[C@]2(OC(=O)c3ccccc3NC(C)=O)CCC(OC)[C@]34C1[C@@H](CC23)[C@@]1(O)CC(OC)[C@H]2CC4C1(O)[C@H]2OC (some centres not stated),red/green cell ratio (normalised),[1],1 (inactive)
same,normalised cell number,[1]; [16],0.94
same,normalised cell number,[1]; [17],0.93
O=C1CC2OCC=C3CN4CC[C@]56c7ccccc7N1C5[C@H]2[C@@H]3CC46 (some centres not stated),red/green cell ratio (normalised),[1]; [15],1.12 (inactive)
same,normalised cell number,[1]; [16],1.02
same,normalised cell number,[1]; [17],1.14
O=C1CCCC2C3CC(CN12)[C@@H]1CCCCN1C3 (some centres not stated),red/green cell ratio (normalised),[1]; [15],1.13 (inactive)
same,normalised cell number,[1]; [16],0.86
same,normalised cell number,[1]; [17],0.98
same,activity remaining,[2],119% (inactive)
CC1(C)C(=O)C=C[C@@]2(C)C1=C(O)C(=O)[C@]1(C)C2CC[C@@]2(C)[C@H](c3ccoc3)C[C@H]3O[C@]321 (some centres not stated),red/green cell ratio (normalised),[1],1.22 (inactive)
same,normalised cell number,[1]; [16],0.97
same,normalised cell number,[1]; [17],1.19
same,activity remaining,[2],116% (inactive)
CCCN1CCC[C@@H]2Cc3[nH]ncc3C[C@H]21,period change,[4],-0.035 hour (inactive) and -0.145 hour (inactive)
same,survival,[5],16 (inactive)
same,parasite load remaining,[6],75.7% (inactive) and 34.7% (inactive)
same,viability,[6],68.7% and 143%
same,inhibition,[7],-2% (inactive) and -1% (inactive)
same,fluorescence ratio (interference),[8],1 (inactive)
same,red/green cell ratio (normalised),[1],1.24 (inactive)
same,normalised cell number,[1]; [16],0.89
same,normalised cell number,[1]; [17],1.1
same,remaining activity,[9],126% (inactive)
same,remaining activity,[10],117% (inactive)
same,outcome,[12],inactive
same,z-score,[13]; [18],0.372 (inactive)
same,z-score,[13]; [19],-0.161
C[C@H]1OC(O[C@H]2[C@@H](O)CC(O[C@H]3[C@@H](O)C[C@H](O[C@H]4CC[C@]5(C)C6CC[C@]7(C)[C@@H](C8=CC(=O)OC8)[C@@H](O)C[C@]7(O)[C@@H]6CC[C@@H]5C4)O[C@@H]3C)O[C@@H]2C)C[C@H](O)C1O (some centres not stated),red/green cell ratio (normalised),[1],0.34 (inactive)
same,normalised cell number,[1]; [16],0.21
same,normalised cell number,[1]; [17],0.07
same,activity remaining,[2],115% (inactive)
C[CH2][Hg+].O=C([O-])c1ccccc1[S-].[Na+],red/green cell ratio (normalised),[1]; [15],0.36 (inactive)
same,normalised cell number,[1]; [16],0.18
same,normalised cell number,[1]; [17],0.06
